Screening data deposited in PubChem BioAssay by National Center for Advancing Translational Sciences (NCATS).
Sampled rows, rich in hits. Any-hit rate of the full collection: about 1.1%.
AmpC inh detg – inhibitors of E. coli AmpC beta-lactamase with detergent. Potency, µM (titrated, usually from 114 µM), inactives show top-dose activity change, negative = inhibition, most hits filed as inhibitors. AID 485294. hit rate 0.041% among 370,000. AmpC hydrolysis of nitrocefin, absorbance 480 nm, 0.01% Triton. P00811;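 also: 0% = no-compound wells and -100% = no-enzyme wells; nearly all actives have a fitted effect of over 25% in size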
Target sequence (P00811 whole entry, looked up): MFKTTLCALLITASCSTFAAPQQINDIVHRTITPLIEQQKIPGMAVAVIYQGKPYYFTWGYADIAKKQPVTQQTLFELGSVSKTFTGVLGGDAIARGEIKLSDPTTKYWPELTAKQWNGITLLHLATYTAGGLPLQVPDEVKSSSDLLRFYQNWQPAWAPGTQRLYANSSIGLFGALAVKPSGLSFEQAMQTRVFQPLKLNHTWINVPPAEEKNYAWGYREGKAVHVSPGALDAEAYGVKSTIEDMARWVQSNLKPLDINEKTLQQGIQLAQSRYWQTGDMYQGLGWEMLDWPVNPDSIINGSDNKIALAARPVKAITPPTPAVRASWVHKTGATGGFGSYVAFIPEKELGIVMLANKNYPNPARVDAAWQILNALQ
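20 mM phosphate pH 7.0 + 0.01% (detergent screen) or 0.0001% Triton X-100; 5.3 nM AmpC reagent; cpd preinc 15 min RT; nitrocefin (800 uM stock) to start; A480 q20 s × 4 min; Activity was normalised to no-enzyme and no-compound control wells.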
VACV Venus inh – vaccinia inhibition (Venus reporter); hit rate 0.46% among 330,000; Potency, µM (top dose mostly 36.5 µM), inactives show at the highest dose activity change, negative = inhibition, most hits filed as inhibitors; Vaccinia virus Venus reporter expression, fluorescence; calls by dose curve; tested in A549 cells; also: nearly all actives have a fitted effect of over 30% in size
Vaccinia mCherry – inhibitors of vaccinia virus infection (mCherry reporter signal); Vaccinia virus mCherry reporter infection, fluorescence; Potency, µM (titrated, usually from 36.5 µM), inactives show at the highest dose activity change, negative = inhibition, actives largely listed as inhibitors; hit rate 0.63% among 310,000; calls by dose curve; tested in A549 cells; also: nearly all actives have a fitted effect of over 35% in size
AmpC inh no detg – AmpC beta-lactamase inhibition without detergent; P00811; AmpC nitrocefin hydrolysis, absorbance 480 nm, 0.0001% Triton; Potency, µM (doses to about 57.1 µM), for the others: at the highest dose activity change, negative = inhibition, most hits filed as inhibitors; hit rate 0.52% among 330,000; AID 485341;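 also: plate controls were no compound for no effect and no enzyme for full effect; nearly all actives have a fitted effect of over 20% in size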
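20 mM phosphate pH 7.0 + 0.01% (detergent screen) or 0.0001% Triton X-100; 5.3 nM AmpC reagent; cpd preinc 15 min RT; nitrocefin (800 uM stock) to start; A480 q20 s × 4 min; Activity was normalised to no-enzyme and no-compound control wells.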
An asterisk follows results filed as active; i = inactive; ? = inconclusive; . = no result shown; [ ] = another dose, or the depositor's remark. Unless noted, calls follow the shape of the dose curve; as a rule, active = well fitted curve in the direction sought with a large enough effect; inconclusive = small, poorly fitted or top-dose-only effect, or another doubt; inactive = no such curve, though single readings can be large; an effect the other way counts as inactive or inconclusive. Unless noted, % is scaled to controls: 0 for no effect and ±100 for the full control effect; potency is read from the fitted curve at half-maximal effect.

SMILES	AmpC inh detg	VACV Venus inh	Vaccinia mCherry	AmpC inh no detg
COC(=O)N/N=C/c1cn(Cc2ccc(F)cc2)c2ccccc12	1.8%	.	.	-1.3%
COC(=O)C12OCC34C(CC5C(C)=C(O)C(=O)CC5(C)C3C(O)C1O)OC(=O)C(OC(=O)C=C(C)C)C24 (stereo unspecified)	.	?	31.6µM*	.
COc1ccc(C(=O)C(CCC(CNC(C)(C)C)C(=O)c2ccc(OC)cc2)CNC(C)(C)C)cc1 (stereo unspecified)	-14.5%	11.2µM*	12.6µM*	-20.4%
O=S(=O)(/C(=C/c1ccc(C(F)(F)F)cc1)c1nc2ccccc2[nH]1)c1ccccc1	-9.0%	10µM*	10µM*	-47.5%
Cn1c(=O)c2c(SCC(N)=O)nc(CC(C)(C)C)nc2n(C)c1=O	?	-10.4%	-6.1%	6.31µM*
CC(NC(=O)c1ccco1)c1nnc2n1CCN(Cc1ccc(N3CCCC3)cc1)CC2 (stereo unspecified)	.	1.4%	-3.1%	.
CSc1nsc(/C=C/Nc2ccc(Cl)cc2)c1C#N	-4.8%	-13.1%	-10.0%[1.46 µM]	17.8µM*
Cc1ccc(-n2c(SCC(=O)Nc3ccc(Cl)cc3)nc(O)cc2=O)cc1	-5.2%	-5.9%	i	7.08µM*
O=C(NCCN1CCOCC1)c1ccc(Cl)c(Cl)c1	?	-4.4%	i	-9.0%
COc1cccc(-c2ccc(O)c(CNCc3cccc(OC)c3OC)c2)n1	.	-10.5%	-15.2%	.
c1ccc(-c2ccc(SCc3cccnc3)nn2)nc1	-1.9%	?	11.2µM*	-18.4%
CSc1nsc(SCC(=O)Nc2ccc(NC(C)=O)cc2)n1	-4.5%	-8.8%	-14.1%	-27.3%
COc1ccc(N(CC(=O)N2CCCCC2)S(=O)(=O)c2ccccc2)c(OC)c1	2.9%	2.8%	-13.2%	8.91µM*
O=C(C[n+]1cccc(Br)c1)c1ccc2ccccc2c1	.	-12.4%	-7.6%	.
O=C(CN1Cc2ccccc2OC(c2ccccc2F)C1)NC(c1ccccn1)C(F)(F)F (stereo unspecified)	.	-2.5%	-11.8%	.
Nc1c2c(nc3ccc(Br)cc13)N(c1ccccc1)CC2	0.2%	-10.1%	-1.4%	-39.2%
NNc1nc(-c2ccccc2)cc(-c2ccccc2O)n1	-1.0%	.	.	-24.1%
Cc1cc(C)n2nc(C(=O)NCC3Cc4cccc(-c5ccc(S(C)(=O)=O)cc5)c4O3)cc2n1 (stereo unspecified)	.	-1.4%	-10.5%	.
O=C1NC(=O)N(Cc2ccc(F)cc2)C(=O)/C1=C\c1ccc([N+](=O)[O-])s1	-6.0%	47.1%	i	11.2µM*
COc1ccc(C(=O)CC(=O)c2ccc(C(C)(C)C)cc2)cc1	.	-9.5%	-20.0%	.
CCN(CC)S(=O)(=O)c1cccc(NC(=O)CNc2cccc(S(=O)(=O)N3CCCC3)c2)c1	0.0%	-29.8%	-17.3%	28.2µM*
COc1ccc(OC)c(NC(=O)c2cnc3n(c2=O)CCS3)c1	-13.3%	?	?	-13.7%
COc1cc2nc(N3CCCN(C)CC3)nc(NC3CCN(C)C3)c2cc1OC (stereo unspecified)	.	11.2µM*	?	.
c1ccc2c(c1)CCCN2	.	-11.2%	-16.5%	.
COc1ccc(C(C)=O)c(Oc2cc(NN3CCCCC3)c([N+](=O)[O-])cc2[N+](=O)[O-])c1	?	3.16µM*	?	-5.1%
SMILES	AmpC inh detg	VACV Venus inh	Vaccinia mCherry	AmpC inh no detg
O=C(NCCO)c1cn(C2CCN(Cc3c(F)cccc3Cl)CC2)nn1	.	-4.1%	-4.0%	.
COC(=O)C1CCN(Cc2ccc3c(c2)CN(C(=O)C(C)N2CCOCC2)CCO3)CC1 (stereo unspecified)	.	-5.4%	-13.8%	.
C=C1C=C(C(F)F)n2ncc(C(=O)Nc3ccc(N(CC)CC)cc3)c2N1	.	-10.6%	-16.6%	.
Cc1c(C(=O)N2CCCC2)sc2ncnc(NCCCN3CCOCC3)c12	.	0.0%	i	.
COc1cccc(Oc2cc(NN3CCCCC3)c([N+](=O)[O-])cc2[N+](=O)[O-])c1OC	?	?	?	-55.8%
Cc1cc2c(c(-c3ccc(Cl)cc3)c1)OC(CNC(=O)Cc1c(C)noc1C)C2 (stereo unspecified)	.	-10.1%	-14.5%	.
COc1ccc(-n2ccc(-c3sc(NCc4cc(OC)c5c(c4)OCO5)nc3C)n2)cc1	.	-10.2%	-15.7%	.
O=C(COC(=O)c1ccc(NS(=O)(=O)c2cccs2)cc1)Nc1nc2c(F)c(F)c(F)cc2s1	-4.3%	1.9%	i	20µM*
O=C(CSc1nnc(-c2ccc(S(=O)(=O)N3CCCC3)cc2)o1)NCC1CCCO1 (stereo unspecified)	10.8%	4.47µM*	3.98µM*	28.9%
Clc1ccc(CSc2nnc(/C=C/c3ccccc3)o2)cc1	-0.6%	1.9%	.	0.159µM*
CNC(=S)N/N=C/c1cn(Cc2ccc(F)cc2)c2ccccc12	?	?	3.16µM*	-46.0%
O=S(=O)(c1ccc(-c2csc(Nc3ccc(F)cc3)n2)cc1)N1CCCC1	-3.4%	?	-7.3%	8.91µM*
Cc1ccc(C(=O)Nc2cccc(-c3nc(CNC(=O)[C@@H]4C[C@@H](C)NC(=S)N4)c(C)o3)c2)s1	.	-17.6%	-22.0%	.
CC(C)NCC(O)Cn1c2c(c3ccccc31)CCc1c-2cnn1-c1ccccc1 (stereo unspecified)	-13.5%	11.2µM*	.	136.9%
COc1ccccc1-c1ccnc(-n2ncc(C(=O)NCCc3ccccn3)c2C)n1	.	-15.4%	?	.
COc1ccc(-n2c(Cc3cccn3C)nnc2SCC(=O)Nc2ccccc2)cc1	-8.7%	-0.5%	-2.1%	?
CC(=O)OC(C)(C)/C=C/C(=O)[C@](C)(O)C1[C@H](O)C[C@@]2(C)C3CC=C4C(C=C(O[C@@H]5O[C@H](CO)[C@@H](O)[C@H](O)[C@H]5O)C(=O)C4(C)C)[C@]3(C)C(=O)C[C@]12C (stereo partly specified)	.	22.4µM*	-12.0%	155.4%
Cc1c(C(=O)N2CCCC2)sc2ncnc(NCCN(C)C)c12	.	-19.4%	i	.
CNc1ccc(C=C2c3ccccc3-c3ccccc32)cc1	.	?	-20.1%	.
CCc1cccc(CC)c1NC(=S)NCCc1c(C)[nH]c2ccccc12	-2.3%	?	10µM*	-40.7%
CCCCCCCCCCCCCCCC[n+]1cccc2ccccc21	-5.1%	10µM*	10µM*	177.5%
Cc1ccc(C(=O)OCC(=O)NCc2ccccc2)cc1S(=O)(=O)N1CCCCC1	0.5%	.	.	-22.4%
Cc1ccc2c(c1C)-c1c(ccc(C)c1C)C(=O)C2=O	.	10µM*	?	.
Cc1ccc(C2=NC(=O)/C(=C/c3cc(O)c(O)c(Br)c3)S2)cc1	1.5%	-7.5%	?	17.8µM*
Cc1noc(N)c1C(=O)Nc1ccc(F)cc1	?	-17.3%	-4.9%	-5.8%
CCOc1ccc(/C=C/c2cc[n+](C)c3ccccc23)cc1OCC	.	5.3%	11.2%	.
Cc1oc(-c2cccc(Cl)c2)nc1CN1CCC(C(=O)N2CCN(c3ccccc3F)CC2)CC1	6.7%	15.8µM*	?	188.4%
c1csc(CNc2nc(CN3CCCC(c4nc5ccccc5o4)C3)nc3ccccc23)c1 (stereo unspecified)	.	1.6%	-13.9%	.
